Only some compounds are listed: those with a hit (about 12% of all), similar ones and a draw of the others.
ROMK primary: ROMK potassium channel modulators, primary screen, cell-based, thallium flux, MLSMR library. ATP-sensitive inward rectifier potassium channel 1 (Homo sapiens), P48048. Tet-inducible ROMK, thallium flux fluorescence; actives lie on both sides. B-score at 10 µM. hit rate 2% among 130,000. AID 1918, 2009;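 active = signal ratio slope over the read window, or its plate-corrected B-score, at least 3 SD from the plate mean, either direction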;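 also: B-score of the F/F0 ratio slope over 7 to 12 s after thallium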
KCC2 mod: KCC2 cotransporter modulators, thallium flux, primary screen, cell-based, HEK293 KCC2, FluoZin-2 fluorescence, MLSMR; Solute carrier family 12 member 5 (Homo sapiens), Q9H2X9; KCC2 cells, thallium flux FluoZin-2 fluorescence; B-score of Tl+ flux slope (higher = more flux/activation; lower = inhibition) at 10 µM; hit rate 2.2% among 190,000; AID 1456, 2008;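 active = thallium flux slope and its plate-corrected score both differing from the plate sample mean at a set confidence after two filtering rounds, in either direction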;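 also: slope of fluorescence scaled to starting intensity during 10 to 20 s after thallium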
Target sequence (Q9H2X9 whole entry, looked up): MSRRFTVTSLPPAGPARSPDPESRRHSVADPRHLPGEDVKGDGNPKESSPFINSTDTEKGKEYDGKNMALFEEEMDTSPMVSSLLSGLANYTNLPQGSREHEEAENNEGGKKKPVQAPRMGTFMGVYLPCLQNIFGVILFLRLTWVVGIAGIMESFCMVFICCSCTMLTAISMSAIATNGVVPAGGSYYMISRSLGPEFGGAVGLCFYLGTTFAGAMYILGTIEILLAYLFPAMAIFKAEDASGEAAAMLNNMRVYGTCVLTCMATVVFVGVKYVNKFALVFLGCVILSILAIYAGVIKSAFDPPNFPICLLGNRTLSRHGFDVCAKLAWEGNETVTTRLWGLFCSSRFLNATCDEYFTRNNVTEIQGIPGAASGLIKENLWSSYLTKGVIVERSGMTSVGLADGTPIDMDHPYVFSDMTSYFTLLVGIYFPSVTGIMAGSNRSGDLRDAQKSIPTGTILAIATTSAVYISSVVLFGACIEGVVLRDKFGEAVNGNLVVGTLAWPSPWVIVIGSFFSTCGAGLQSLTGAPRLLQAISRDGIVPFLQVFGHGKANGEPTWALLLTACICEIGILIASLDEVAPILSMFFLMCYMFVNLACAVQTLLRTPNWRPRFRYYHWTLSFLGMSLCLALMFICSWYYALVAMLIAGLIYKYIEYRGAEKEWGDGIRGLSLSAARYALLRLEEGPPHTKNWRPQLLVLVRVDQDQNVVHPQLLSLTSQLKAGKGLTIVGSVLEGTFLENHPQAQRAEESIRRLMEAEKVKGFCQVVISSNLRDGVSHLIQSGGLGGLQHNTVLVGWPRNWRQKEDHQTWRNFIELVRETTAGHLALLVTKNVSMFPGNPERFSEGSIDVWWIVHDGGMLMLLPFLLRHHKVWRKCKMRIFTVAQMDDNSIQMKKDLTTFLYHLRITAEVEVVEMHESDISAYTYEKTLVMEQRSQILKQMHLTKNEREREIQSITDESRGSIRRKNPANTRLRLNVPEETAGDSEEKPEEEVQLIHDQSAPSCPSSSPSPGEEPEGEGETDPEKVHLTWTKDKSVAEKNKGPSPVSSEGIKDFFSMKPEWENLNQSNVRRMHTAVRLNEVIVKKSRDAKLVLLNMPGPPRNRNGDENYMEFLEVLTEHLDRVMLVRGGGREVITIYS
L major viab: Leishmania major promastigote growth inhibition, primary screen. Leishmania major promastigotes, resazurin fluorescence viability. inhibition, % at 10 µM. hit rate 9% among 200,000. AID 1063, 2008; in the data active = inhibition above about 50%;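 also: promastigotes grown with compound for 44 hours at 28 °C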
Calpain2 inh: inhibitors of pig calpain II, primary screen, biochemical, fluorogenic peptide substrate, 1536-well. inhibition, % at 16 µM. purified calpain II, 30 min. AID 1236, 2008. hit rate 0.37% among 220,000;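 active = inhibition above about 50%, limit read from the data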
WT yeast gro inh: growth inhibition of WT strain, primary screen, mitochondrial fusion inhibitor project, WT and mutant strains, chemical genetic; hit rate 2.1% among 190,000; inhibition, % at 10 µM; mitochondrial fusion phenotypic screen; AID 1362, 2008; in the data active = inhibition above about 58%; tested in S. cerevisiae
Large screens that a line does not name were inactive.

CCOC(=O)c1oc2c(c1C)/C(=N/O)CCC2	none (no result: ROMK primary, KCC2 mod)
COc1cc(/C=N/n2cnnc2)ccc1OCCSc1ccc(C)cc1	L major viab 55 (no result: ROMK primary, KCC2 mod)
C[C@]1(C(=O)NCc2cc(F)cc(C(F)(F)F)c2)C=C[C@@H](Cc2ccccc2)N1C(=O)c1ccccc1	none
O=C(Nc1nc2ccccc2s1)c1cc(-c2ccccc2)nn1-c1ccccc1	L major viab 93
COc1ccc(/C=N/NC(=O)C(=O)N2CCN(c3ccccc3OC)CC2)cc1	none (no result: ROMK primary)
COc1cc(/C=N\Nc2nc3ccccc3[nH]2)cc(OC)c1OC	L major viab 57 (no result: KCC2 mod)
Cc1ccc(-c2n[nH]c(=S)n2-c2ccccc2)cc1	none (no result: ROMK primary)
COc1ccccc1C(=O)c1cc2ccc(O)cc2oc1=O	none (no result: ROMK primary)
CCN(CC)CCNc1ccc(CO)c2sc3ccccc3c(=O)c12	L major viab 100 (no result: ROMK primary)
OC(CN1CCN(Cc2ccccc2)CC1)Cn1c2ccccc2c2ccccc21 (stereo not drawn)	L major viab 81
S=C1SCN(Cc2cccnc2)CN1Cc1ccccc1	L major viab 72
CCCCNC(=O)N1CCN(C/C=C/c2ccccc2)CC1	L major viab 53 (no result: ROMK primary)
O=C(COc1ccc(Br)cc1Br)NC(=S)N1CCCc2ccccc21	KCC2 mod 11
COc1ccc(NC(=O)C2CC(=O)N/C(=N/N=C/c3ccco3)S2)cc1 (stereo not drawn)	none (no result: L major viab, WT yeast gro inh)
O=C(c1ccc(-n2cccc2)cc1)N1CCCCC1	none
Cc1cc(C(=O)CN2C(=O)CN(C)C2=O)c(C)n1-c1cccc(S(=O)(=O)N2CCOCC2)c1	none
O=c1cc2c(nn1Cc1ccc(Cl)cc1Cl)-c1ccccc1CC2	WT yeast gro inh 76 (no result: KCC2 mod)
Cc1cc(C(=O)N/N=C/c2ccco2)c2ccccc2n1	none (no result: ROMK primary)
Cc1cccc(N2CCN(Cc3nc(-c4cccc(Cl)c4)oc3C)CC2)n1	WT yeast gro inh 62
CCC(C)n1c(SCc2ccccc2)nc2ccsc2c1=O (stereo not drawn)	WT yeast gro inh 64.5
Cc1cc(=O)[nH]c(NCCO)n1	none
NC(=O)c1ccc(-n2nnnc2SCC(=O)Nc2ccccc2-c2ccccc2)cc1	Calpain2 inh 65 (no result: ROMK primary, KCC2 mod)
O=C(O)c1ccccc1C(=O)Nc1n[nH]c(=S)s1	none (no result: ROMK primary)
O=C(COC(=O)c1ccccc1C(=O)c1ccc(Cl)c([N+](=O)[O-])c1)NC1CC1	none
Cc1noc(C)c1COc1ccc(C(=O)OCC(=O)NC23CC4CC(CC(C4)C2)C3)cc1	none (no result: KCC2 mod)
CC1=NN(c2ccccc2)C(=O)C1N=Nc1ccc(C)cc1 (stereo not drawn)	none
COc1ccc(-n2nnnc2SCC(=O)Nc2ccccc2N2CCOCC2)cc1OC	L major viab 93 (no result: ROMK primary)
CC(=O)CSc1ccc(-c2nc3cc(C)c(C)cc3[nH]2)cn1	L major viab 80
COC(=O)c1ccc(-c2ccc(C(c3c(C)[nH][nH]c3=O)c3c(C)[nH][nH]c3=O)o2)cc1	L major viab 97
COc1ccccc1NC(=O)Cn1nc(Cc2cccnc2)c2ccccc2c1=O	none (no result: L major viab, WT yeast gro inh)
COc1cccc(OC)c1OCCCCN1CCC(Cc2ccccc2)CC1	L major viab 89
Cc1ccc(-c2ccc(=O)n(CC(=O)NCc3ccc(F)cc3)n2)cc1	none
COc1cc([N+](=O)[O-])ccc1NC(=O)CN1CCOCC1	none
Cc1cccc(-c2n[nH]c(=S)n2Cc2ccccc2)c1	WT yeast gro inh 72.0
COc1ccc(OC)c(Cc2nnc(CCC(=O)N3CCCCC3c3nccs3)o2)c1 (stereo not drawn)	none
Cc1[nH]n(-c2ccccc2)c(=O)c1C(=O)c1ccc([N+](=O)[O-])cc1	none
COc1cc(/C=N/NC(=O)COc2cccc(F)c2)ccc1OS(=O)(=O)c1ccc(C)cc1	L major viab 99.1
Cc1ccccc1NC(=S)c1nc2ccccc2[nH]1	KCC2 mod 45.8, L major viab 90.0
Cc1ccccc1N=C1SC(CC(=O)Nc2ccc3ccccc3c2)C(=O)N1Cc1ccccn1 (stereo not drawn)	L major viab 98.2
Cc1ccc(C)c(N2N=C(C(=O)Nc3nccs3)CCC2=O)c1	none
CCOC(=O)N1CCN(S(=O)(=O)c2cc(C)c(C)cc2C)CC1	none
NS(=O)(=O)c1cc(C(=O)OCC(=O)Nc2ccc(N3CCCCC3)cc2)ccc1Cl	none (no result: ROMK primary, L major viab, WT yeast gro inh)
COCCCN1CN(S(=O)(=O)c2ccc(Cl)cc2)c2nc3ccccc3nc21	L major viab 59.2 (no result: ROMK primary)
Cc1cc(C)c(-c2noc(C(=O)OC(C)(C)C)c2C(=O)OC(C)(C)C)c(C)c1	WT yeast gro inh 66
Fc1ccc(Oc2cnns2)cc1	none
O=C1CN(C(=O)CSc2nc3cc(Cl)ccc3c(=O)n2Cc2ccccc2)c2ccccc2N1	KCC2 mod 24 (no result: ROMK primary)
O=[N+]([O-])c1cccc(/C=N/Nc2nc(NCc3ccccc3)nc(N3CCOCC3)n2)c1O	L major viab 98.6
CC1=NN(c2ccccc2)C(=O)/C1=C/c1c(O)n(-c2ccc(F)c(Cl)c2)[nH]c1=O	KCC2 mod -8.28 (no result: ROMK primary)
CCOC(=O)C1=C(C)C(c2cccc(Oc3ccccc3)c2)NC(=S)N1 (stereo not drawn)	WT yeast gro inh 66.0
CC(=C1C(=O)c2ccccc2C1=O)N1CCN(C/C=C/c2ccccc2)CC1	L major viab 83
Cc1cc(C)nc(Sc2ncnc(N)c2[N+](=O)[O-])n1	L major viab 58
CC(C)(C)NC(=O)c1cccc(NC(=O)Cc2cccs2)c1	none
COCCN1Cc2cccc(C(=O)NCCCN3CCCC3=O)c2C1=O	none (no result: L major viab, WT yeast gro inh)
O=C1NC(=O)/C(=C/c2ccccc2Oc2ccc(Cl)cc2)S1	none (no result: ROMK primary, KCC2 mod)
O=C(CNC(=S)N(Cc1ccccc1)Cc1ccccc1F)NCc1ccc(Cl)cc1	WT yeast gro inh 81
Cc1ccc2nc(/C(C#N)=C\c3cc(O)ccc3[N+](=O)[O-])[nH]c2c1	none
COc1ccc(OC)c(NC(=O)C23CCC(C)(C(=O)C2)C3(C)C)c1 (stereo not drawn)	none
O=C(Nc1ccc(S(=O)(=O)N2CCOCC2)cc1)c1ccc(CN2CCc3ccccc3C2)cc1	L major viab 91 (no result: ROMK primary)
O=C(N/N=C/c1ccc(O)c2ncccc12)c1cccc(Br)c1	L major viab 100 (no result: ROMK primary)
Cc1ccccc1-c1ccc(C(=O)Nc2cccc(F)c2)o1	WT yeast gro inh 58
Cc1cc(C(=O)CN2C(=O)NC3(CCCc4ccccc43)C2=O)c(C)n1Cc1ccco1 (stereo not drawn)	none
O=C(N1CCCC1)C12CC3CCC(CC(C3)C1)C2	none
CCC(C)(C)NC(=O)C(c1ccncc1)N(C(=O)c1sc(C)nc1C)c1ccc(C)cc1 (stereo not drawn)	none
CCC(C)n1c(SCC(=O)NCCc2ccc(S(N)(=O)=O)cc2)nc2ccsc2c1=O (stereo not drawn)	none
CC(=O)Nc1ccc(NC(=O)COc2ccc(Br)cc2C)cc1	L major viab 62

Source: PubChem (several laboratories)
